Experiments:
Experiment in all cases: DAPPL (digital affinity profiling via proximity ligation, sequencing); 10 mM Tris-HCl pH 7.5, 50 mM NaCl, 1 mM DTT, 4% glycerol, room temperature, 30 min; GST-TFs on glutathione beads, 16-mer random dsDNA library, 0.1% formaldehyde crosslink after washing; high values mean tight binding
FLI1 = target: T1, FLI1 (Homo sapiens, UniProt Q01543 1-452); conditions: protein: recombinant; tags: N-terminal GST; dsDNA, one strand shown
T1 sequence: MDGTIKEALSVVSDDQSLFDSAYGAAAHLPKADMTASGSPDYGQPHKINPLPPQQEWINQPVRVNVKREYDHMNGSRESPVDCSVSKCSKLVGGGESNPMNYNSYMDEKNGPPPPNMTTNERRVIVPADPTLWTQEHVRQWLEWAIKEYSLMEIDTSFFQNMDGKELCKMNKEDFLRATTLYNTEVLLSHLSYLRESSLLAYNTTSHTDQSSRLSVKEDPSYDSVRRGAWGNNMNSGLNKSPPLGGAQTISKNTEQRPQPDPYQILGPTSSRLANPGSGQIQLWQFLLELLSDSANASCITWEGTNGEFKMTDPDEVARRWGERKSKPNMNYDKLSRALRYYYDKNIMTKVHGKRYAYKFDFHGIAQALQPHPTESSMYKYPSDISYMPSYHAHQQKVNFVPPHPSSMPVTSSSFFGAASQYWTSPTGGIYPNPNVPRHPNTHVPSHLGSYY
Method in brief: (§1)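 Each value of binding signal is a hexamer's read frequency for a factor divided by the same hexamer's frequency in the tag-only sample. Barcoded, bead-captured GST fusions of human transcription factors made in yeast were pooled with that sample and incubated with 200 nmole of a random double-stranded 16-mer DNA library in Tris/NaCl/DTT/glycerol buffer at room temperature for 30 min. Washing, 0.1% formaldehyde crosslinking, proximity ligation, PCR and Illumina NextSeq500 sequencing followed.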

ELK1 = target: T2, ELK1 (Homo sapiens, UniProt P19419 1-428); conditions: protein: recombinant; tags: N-terminal GST; dsDNA, one strand shown
T2 sequence: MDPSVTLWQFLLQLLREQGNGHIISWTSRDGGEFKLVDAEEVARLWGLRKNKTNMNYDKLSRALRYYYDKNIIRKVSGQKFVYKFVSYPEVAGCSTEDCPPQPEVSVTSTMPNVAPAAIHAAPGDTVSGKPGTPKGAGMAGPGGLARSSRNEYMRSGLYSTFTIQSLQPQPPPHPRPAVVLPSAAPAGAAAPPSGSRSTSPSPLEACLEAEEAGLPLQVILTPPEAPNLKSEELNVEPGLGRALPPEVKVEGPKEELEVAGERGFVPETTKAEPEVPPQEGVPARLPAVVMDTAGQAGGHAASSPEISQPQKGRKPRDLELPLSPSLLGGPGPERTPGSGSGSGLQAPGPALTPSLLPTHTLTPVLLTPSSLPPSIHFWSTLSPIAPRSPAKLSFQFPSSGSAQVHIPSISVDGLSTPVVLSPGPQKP
Method in brief: as §1

GABPA = target: T3, GABPA (Homo sapiens, UniProt Q06546 1-454); conditions: protein: recombinant; tags: N-terminal GST; dsDNA, one strand shown
T3 sequence: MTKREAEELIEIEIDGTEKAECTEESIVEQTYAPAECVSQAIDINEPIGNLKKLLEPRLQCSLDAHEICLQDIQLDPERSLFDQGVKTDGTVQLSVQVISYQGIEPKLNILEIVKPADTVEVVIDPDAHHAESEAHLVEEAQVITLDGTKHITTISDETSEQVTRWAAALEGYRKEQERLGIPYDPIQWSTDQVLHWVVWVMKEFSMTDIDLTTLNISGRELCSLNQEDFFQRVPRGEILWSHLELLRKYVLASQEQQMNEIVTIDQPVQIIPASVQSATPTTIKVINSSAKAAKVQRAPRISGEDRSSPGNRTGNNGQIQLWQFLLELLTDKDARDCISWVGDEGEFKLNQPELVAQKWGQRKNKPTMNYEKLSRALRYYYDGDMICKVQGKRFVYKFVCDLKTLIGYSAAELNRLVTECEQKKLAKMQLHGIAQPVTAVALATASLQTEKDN
Method in brief: as §1

ERG = target: T4, ERG (Homo sapiens, UniProt P11308 1-479); conditions: protein: recombinant; tags: N-terminal GST; dsDNA, one strand shown
T4 sequence: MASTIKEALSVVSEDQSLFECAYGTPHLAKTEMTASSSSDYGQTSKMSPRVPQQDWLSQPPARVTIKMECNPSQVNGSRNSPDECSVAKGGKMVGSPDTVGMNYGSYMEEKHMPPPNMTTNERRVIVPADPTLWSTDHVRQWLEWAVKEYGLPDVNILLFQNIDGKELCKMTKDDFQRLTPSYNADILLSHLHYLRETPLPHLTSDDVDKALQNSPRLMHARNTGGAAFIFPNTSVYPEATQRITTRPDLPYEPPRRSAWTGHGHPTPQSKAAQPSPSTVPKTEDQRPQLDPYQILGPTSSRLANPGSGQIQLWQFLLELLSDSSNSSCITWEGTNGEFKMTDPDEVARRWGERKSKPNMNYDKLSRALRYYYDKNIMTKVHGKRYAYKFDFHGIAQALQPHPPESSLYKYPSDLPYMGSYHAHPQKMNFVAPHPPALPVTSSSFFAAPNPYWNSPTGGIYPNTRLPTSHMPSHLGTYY
Method in brief: as §1

ELF1 = ELF1 (Homo sapiens, UniProt P32519 1-619); conditions: protein: recombinant; tags: N-terminal GST; dsDNA, one strand shown
Sequence of ELF1 (P32519 whole entry): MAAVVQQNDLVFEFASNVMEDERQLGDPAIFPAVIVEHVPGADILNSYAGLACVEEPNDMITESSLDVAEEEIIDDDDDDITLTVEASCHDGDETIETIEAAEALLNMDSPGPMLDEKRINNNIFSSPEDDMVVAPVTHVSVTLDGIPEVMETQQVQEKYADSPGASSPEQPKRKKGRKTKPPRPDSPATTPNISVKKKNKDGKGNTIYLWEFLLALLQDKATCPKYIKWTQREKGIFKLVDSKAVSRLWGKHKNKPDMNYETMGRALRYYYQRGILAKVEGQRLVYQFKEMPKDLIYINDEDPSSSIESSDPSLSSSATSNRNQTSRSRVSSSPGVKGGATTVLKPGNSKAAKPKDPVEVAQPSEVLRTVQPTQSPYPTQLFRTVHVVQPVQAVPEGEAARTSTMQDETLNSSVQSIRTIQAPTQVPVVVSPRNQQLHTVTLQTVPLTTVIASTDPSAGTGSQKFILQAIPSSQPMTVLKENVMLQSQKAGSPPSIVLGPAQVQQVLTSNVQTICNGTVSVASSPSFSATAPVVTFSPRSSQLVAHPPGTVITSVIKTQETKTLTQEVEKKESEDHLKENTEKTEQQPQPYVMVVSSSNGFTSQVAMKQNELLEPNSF
Method in brief: as §1

EHF = target: T5, EHF (Homo sapiens, UniProt Q9NZC4 1-300); conditions: protein: recombinant; tags: N-terminal GST; dsDNA, one strand shown
T5 sequence: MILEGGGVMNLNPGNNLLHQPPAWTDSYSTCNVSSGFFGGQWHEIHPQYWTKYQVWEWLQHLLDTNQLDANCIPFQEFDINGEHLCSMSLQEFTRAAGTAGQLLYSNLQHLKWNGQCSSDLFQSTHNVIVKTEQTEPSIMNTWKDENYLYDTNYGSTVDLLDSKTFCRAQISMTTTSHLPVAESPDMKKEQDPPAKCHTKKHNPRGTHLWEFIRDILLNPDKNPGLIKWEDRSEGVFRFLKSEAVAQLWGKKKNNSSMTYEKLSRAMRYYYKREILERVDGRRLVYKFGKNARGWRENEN
Method in brief: as §1

SPI1 = SPI1 (Homo sapiens, UniProt P17947 1-270); conditions: protein: recombinant; tags: N-terminal GST; dsDNA, one strand shown
Method in brief: as §1

SPIB = SPIB (Homo sapiens, UniProt Q01892 1-262); conditions: protein: recombinant; tags: N-terminal GST; dsDNA, one strand shown
Sequence of SPIB (Q01892 whole entry): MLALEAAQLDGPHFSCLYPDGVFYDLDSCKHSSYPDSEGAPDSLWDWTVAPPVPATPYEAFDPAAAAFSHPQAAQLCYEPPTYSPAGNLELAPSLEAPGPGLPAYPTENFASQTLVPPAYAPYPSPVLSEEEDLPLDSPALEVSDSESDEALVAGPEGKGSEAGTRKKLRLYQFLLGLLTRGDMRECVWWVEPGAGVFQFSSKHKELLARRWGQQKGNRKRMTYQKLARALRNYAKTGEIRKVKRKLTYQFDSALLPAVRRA
Method in brief: as §1

ELK3 = target: T6, ELK3 (Homo sapiens, UniProt P41970 1-407); conditions: protein: recombinant; tags: N-terminal GST; dsDNA, one strand shown
T6 sequence: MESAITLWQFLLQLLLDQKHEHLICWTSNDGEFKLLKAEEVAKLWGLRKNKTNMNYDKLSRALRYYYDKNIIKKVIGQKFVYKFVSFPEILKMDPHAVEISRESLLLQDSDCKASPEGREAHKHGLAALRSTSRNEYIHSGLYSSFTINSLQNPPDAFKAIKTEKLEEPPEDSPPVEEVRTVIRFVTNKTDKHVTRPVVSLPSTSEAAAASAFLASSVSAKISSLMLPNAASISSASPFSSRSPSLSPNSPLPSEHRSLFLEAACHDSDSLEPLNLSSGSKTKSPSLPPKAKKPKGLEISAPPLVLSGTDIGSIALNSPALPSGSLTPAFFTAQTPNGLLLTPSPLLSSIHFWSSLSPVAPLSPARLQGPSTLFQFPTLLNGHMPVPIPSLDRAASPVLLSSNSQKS
Method in brief: as §1

FEV = target: T7, FEV (Homo sapiens, UniProt Q99581 1-238); conditions: protein: recombinant; tags: N-terminal GST; dsDNA, one strand shown
T7 sequence: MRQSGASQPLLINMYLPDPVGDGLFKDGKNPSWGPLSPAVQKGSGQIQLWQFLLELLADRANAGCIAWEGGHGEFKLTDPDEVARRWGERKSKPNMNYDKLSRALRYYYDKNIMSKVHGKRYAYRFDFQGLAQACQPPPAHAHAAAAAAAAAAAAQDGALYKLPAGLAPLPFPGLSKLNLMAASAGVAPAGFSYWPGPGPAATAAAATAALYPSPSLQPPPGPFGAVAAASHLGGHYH
Method in brief: as §1

ETV5 = ETV5 (Homo sapiens, UniProt P41161 1-510); conditions: protein: recombinant; tags: N-terminal GST; dsDNA, one strand shown
Sequence of ETV5 (P41161 whole entry): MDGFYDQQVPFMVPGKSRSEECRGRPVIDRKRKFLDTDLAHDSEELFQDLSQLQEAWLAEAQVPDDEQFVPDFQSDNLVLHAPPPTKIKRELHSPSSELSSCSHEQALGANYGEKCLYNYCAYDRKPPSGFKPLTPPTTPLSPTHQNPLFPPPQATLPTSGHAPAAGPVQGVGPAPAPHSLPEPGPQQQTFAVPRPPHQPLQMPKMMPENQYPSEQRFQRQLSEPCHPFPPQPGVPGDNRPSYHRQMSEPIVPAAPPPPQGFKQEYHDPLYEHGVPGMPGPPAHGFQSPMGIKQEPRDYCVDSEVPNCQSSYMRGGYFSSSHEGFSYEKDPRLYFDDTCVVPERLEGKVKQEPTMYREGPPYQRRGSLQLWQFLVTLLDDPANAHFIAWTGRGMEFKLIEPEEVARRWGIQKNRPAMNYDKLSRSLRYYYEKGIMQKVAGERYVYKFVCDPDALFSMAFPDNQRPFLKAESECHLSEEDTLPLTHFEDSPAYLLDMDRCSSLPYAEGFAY
Method in brief: as §1

HSF1 = HSF1 (Homo sapiens, UniProt Q00613 1-529); conditions: protein: recombinant; tags: N-terminal GST; chain copies: 3; dsDNA, one strand shown
Sequence of HSF1 (Q00613 whole entry): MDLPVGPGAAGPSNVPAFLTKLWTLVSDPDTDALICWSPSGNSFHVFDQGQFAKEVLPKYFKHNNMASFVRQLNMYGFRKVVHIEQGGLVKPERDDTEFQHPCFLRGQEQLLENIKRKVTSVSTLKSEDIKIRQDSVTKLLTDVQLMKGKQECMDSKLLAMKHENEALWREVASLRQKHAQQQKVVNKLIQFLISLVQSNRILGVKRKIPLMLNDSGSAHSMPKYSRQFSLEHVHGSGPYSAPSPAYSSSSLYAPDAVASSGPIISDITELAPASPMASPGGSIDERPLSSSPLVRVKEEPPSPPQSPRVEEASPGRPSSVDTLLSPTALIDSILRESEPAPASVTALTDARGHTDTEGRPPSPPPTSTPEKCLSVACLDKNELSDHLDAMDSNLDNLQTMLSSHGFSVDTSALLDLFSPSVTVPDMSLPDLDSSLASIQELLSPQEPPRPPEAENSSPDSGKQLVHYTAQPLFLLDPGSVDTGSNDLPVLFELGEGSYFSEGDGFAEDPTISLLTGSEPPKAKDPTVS
Method in brief: as §1

SPIC = target: T8, SPIC (Homo sapiens, UniProt Q8N5J4 1-248); conditions: protein: recombinant; tags: N-terminal GST; dsDNA, one strand shown
T8 sequence: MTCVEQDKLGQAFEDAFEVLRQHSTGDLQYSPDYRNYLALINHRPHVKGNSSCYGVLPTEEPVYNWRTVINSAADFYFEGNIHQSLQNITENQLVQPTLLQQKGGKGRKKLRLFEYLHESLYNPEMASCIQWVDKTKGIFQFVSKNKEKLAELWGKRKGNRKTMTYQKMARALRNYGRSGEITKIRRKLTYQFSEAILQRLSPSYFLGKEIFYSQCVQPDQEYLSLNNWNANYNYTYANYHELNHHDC
Method in brief: as §1

ELF4 = ELF4 (Homo sapiens, UniProt Q99607 1-663); conditions: protein: recombinant; tags: N-terminal GST; dsDNA, one strand shown
Sequence of ELF4 (Q99607 whole entry): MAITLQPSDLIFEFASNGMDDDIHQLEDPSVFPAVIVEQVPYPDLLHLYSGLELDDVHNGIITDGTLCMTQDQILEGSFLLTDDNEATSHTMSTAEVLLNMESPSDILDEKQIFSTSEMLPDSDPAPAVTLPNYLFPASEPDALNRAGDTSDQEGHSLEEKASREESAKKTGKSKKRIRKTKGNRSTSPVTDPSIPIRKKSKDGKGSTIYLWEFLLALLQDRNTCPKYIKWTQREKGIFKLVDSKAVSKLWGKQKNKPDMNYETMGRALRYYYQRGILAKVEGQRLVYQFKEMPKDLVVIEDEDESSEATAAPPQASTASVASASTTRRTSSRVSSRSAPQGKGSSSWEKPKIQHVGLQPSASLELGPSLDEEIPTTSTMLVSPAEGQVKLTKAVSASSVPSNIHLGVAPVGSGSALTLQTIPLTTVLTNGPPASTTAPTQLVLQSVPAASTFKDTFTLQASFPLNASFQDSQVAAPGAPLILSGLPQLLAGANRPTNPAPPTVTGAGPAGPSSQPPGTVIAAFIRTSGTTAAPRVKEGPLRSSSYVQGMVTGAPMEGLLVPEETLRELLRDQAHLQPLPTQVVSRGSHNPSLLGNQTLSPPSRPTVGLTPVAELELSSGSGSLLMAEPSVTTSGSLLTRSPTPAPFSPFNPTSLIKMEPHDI
Method in brief: as §1

ELK4 = target: T9, ELK4 (Homo sapiens, UniProt P28324-2 1-405); conditions: protein: recombinant; tags: N-terminal GST; dsDNA, one strand shown
T9 sequence: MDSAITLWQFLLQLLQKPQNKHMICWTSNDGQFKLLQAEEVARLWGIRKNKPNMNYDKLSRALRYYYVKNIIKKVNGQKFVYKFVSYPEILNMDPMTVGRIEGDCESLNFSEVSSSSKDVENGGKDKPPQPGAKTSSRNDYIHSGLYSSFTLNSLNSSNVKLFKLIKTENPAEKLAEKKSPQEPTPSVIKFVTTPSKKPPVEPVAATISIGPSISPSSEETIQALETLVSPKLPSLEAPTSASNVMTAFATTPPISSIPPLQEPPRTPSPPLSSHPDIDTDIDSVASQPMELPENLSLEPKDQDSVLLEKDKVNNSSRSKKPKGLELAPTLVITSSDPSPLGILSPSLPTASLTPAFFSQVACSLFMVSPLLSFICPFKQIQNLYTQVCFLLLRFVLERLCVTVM
Method in brief: as §1

ETV2 = target: T10, ETV2 (Homo sapiens, UniProt O00321 1-342); conditions: protein: recombinant; tags: N-terminal GST; dsDNA, one strand shown
T10 sequence: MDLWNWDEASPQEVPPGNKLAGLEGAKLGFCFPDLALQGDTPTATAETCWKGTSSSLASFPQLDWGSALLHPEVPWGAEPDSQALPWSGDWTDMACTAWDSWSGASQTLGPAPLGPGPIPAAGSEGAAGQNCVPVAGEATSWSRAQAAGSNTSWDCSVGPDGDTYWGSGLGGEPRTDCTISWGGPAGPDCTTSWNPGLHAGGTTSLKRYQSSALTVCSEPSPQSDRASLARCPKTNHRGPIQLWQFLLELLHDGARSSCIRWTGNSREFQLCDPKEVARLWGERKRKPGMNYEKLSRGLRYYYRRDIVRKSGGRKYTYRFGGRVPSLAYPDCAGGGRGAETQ
Method in brief: as §1

ELF3 = target: T11, ELF3 (Homo sapiens, UniProt P78545 1-371); conditions: protein: recombinant; tags: N-terminal GST; dsDNA, one strand shown
T11 sequence: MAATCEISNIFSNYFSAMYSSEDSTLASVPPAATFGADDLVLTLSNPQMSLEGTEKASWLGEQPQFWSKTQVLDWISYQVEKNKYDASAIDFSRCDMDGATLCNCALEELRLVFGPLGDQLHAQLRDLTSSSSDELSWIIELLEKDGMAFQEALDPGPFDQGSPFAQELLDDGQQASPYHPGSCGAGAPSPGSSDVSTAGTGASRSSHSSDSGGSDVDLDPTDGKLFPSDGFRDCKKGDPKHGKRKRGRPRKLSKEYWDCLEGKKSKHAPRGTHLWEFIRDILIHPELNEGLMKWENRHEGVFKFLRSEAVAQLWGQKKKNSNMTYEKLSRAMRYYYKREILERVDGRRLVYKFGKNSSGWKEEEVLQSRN
Method in brief: as §1

CRX = CRX (Homo sapiens, UniProt O43186 1-299); conditions: protein: recombinant; tags: N-terminal GST; dsDNA, one strand shown
Sequence of CRX (O43186 whole entry): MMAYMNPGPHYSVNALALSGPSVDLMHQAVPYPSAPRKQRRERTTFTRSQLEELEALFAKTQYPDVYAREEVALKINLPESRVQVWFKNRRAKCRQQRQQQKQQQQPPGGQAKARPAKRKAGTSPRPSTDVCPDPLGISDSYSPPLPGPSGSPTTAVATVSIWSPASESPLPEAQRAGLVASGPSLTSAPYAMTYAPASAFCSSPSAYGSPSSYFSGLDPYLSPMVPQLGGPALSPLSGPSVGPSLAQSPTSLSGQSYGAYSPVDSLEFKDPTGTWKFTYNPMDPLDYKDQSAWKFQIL
Method in brief: as §1

ETV1 = ETV1 (Homo sapiens, UniProt P50549 1-477); conditions: protein: recombinant; tags: N-terminal GST; dsDNA, one strand shown
Sequence of ETV1 (P50549 whole entry): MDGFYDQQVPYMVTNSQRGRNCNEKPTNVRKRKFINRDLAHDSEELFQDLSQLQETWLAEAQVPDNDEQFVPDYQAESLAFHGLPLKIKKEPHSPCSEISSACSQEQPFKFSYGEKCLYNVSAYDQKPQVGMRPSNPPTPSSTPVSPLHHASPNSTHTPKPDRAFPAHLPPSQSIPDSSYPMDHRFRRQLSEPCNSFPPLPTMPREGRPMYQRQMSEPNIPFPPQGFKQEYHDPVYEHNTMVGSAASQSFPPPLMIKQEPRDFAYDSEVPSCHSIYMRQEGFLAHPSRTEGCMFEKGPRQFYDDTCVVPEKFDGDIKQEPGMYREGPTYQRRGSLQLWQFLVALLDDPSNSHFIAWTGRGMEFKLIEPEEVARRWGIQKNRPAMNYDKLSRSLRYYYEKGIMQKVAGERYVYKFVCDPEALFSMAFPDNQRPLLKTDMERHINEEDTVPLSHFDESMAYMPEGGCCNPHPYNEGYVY
Method in brief: as §1

TCTCTA
binding signal (FLI1): 1.21 fold enrichment (6-mer frequency, TF over GST control) | binding signal (ELK1): 1.31 fold enrichment (6-mer frequency, TF over GST control) | binding signal (GABPA): 1.23 fold enrichment (6-mer frequency, TF over GST control) | binding signal (ERG): 1.36 fold enrichment (6-mer frequency, TF over GST control) | binding signal (ELF1): 1.36 fold enrichment (6-mer frequency, TF over GST control) | binding signal (EHF): 1.34 fold enrichment (6-mer frequency, TF over GST control) | binding signal (SPI1): 1.26 fold enrichment (6-mer frequency, TF over GST control) | binding signal (SPIB): 1.33 fold enrichment (6-mer frequency, TF over GST control) | binding signal (ELK3): 1.22 fold enrichment (6-mer frequency, TF over GST control) | binding signal (FEV): 1.32 fold enrichment (6-mer frequency, TF over GST control) | binding signal (ETV5): 1.21 fold enrichment (6-mer frequency, TF over GST control) | binding signal (HSF1): 1.74 fold enrichment (6-mer frequency, TF over GST control) | binding signal (SPIC): 1.38 fold enrichment (6-mer frequency, TF over GST control) | binding signal (ELF4): 1.25 fold enrichment (6-mer frequency, TF over GST control) | binding signal (ELK4): 1.22 fold enrichment (6-mer frequency, TF over GST control) | binding signal (ETV2): 1.24 fold enrichment (6-mer frequency, TF over GST control) | binding signal (ELF3): 1.28 fold enrichment (6-mer frequency, TF over GST control) | binding signal (CRX): 1.56 fold enrichment (6-mer frequency, TF over GST control) | binding signal (ETV1): 1.2 fold enrichment (6-mer frequency, TF over GST control)

Reference: article PMC7862700, “An all-to-all approach to the identification of sequence-specific readers for epigenetic DNA modifications on cytosine”
